Records with an inconclusive call do not appear. Calls of active or inactive are those of the source. Unless noted, the call rests on the fitted dose curve; in most records, active means well fitted curve in the direction sought with a large enough effect in the repeat runs; inconclusive means weak or mixed curves; inactive means no such curve, though single readings can be large; an effect the other way counts as inactive or inconclusive.
Columns and labels:
[1] = biological target: Nuclear receptor subfamily 1 group I member 3 (Homo sapiens) (UniProt Q14994); assay: qHTS assay to identify small molecule agonists of the constitutive androstane receptor (CAR) signaling pathway (AID 1224839);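 further: HepG2 cells stably carrying human CAR and a CYP2B6 luciferase reporter; series mostly up to about 92 µM; nearly all actives have a fitted effect of over 15% in size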
Method in brief: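 HepG2 cells stably co-transfected with hCAR and a CYP2B6-2.2kb luciferase reporter; compounds at 15 concentrations with 0.75 uM PK11195 present. After 24 hr at 37 C, luciferase read by ONE-Glo luminescence.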

[2] = qHTS assay to identify small molecule antagonists of the estrogen related receptor signaling pathway with the pleiotropic PPARgamma coactivator (PGC) from Tox21 10K library - cell viability counter screen (AID 1224840; active means well fitted cell-killing curve with a large enough effect in the repeat runs, not every such curve was filed as active; further: nearly all actives have a fitted effect of over 40% in size)
Method in brief: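 PGC/ERR cells were seeded at 2,000 cells/well and left 6 hours at 37 C/5% CO2 before pin-tool addition of compounds in DMSO. After 17.5 hours at 37 C, CellTiter-Fluor was added and fluorescence read 30 minutes later.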

[3] = biological target: Thyrotropin receptor (Homo sapiens) (UniProt P16473); assay: qHTS assay to identify small molecule agonists of the thyroid stimulating hormone receptor (TSHR) signaling pathway (AID 1224843; calls by dose curve; further: nearly all actives have a fitted effect of over 45% in size)
Method in brief: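 Cell line HEK293 with TSHR; density 800/well. Exposure 30 min RT. Readout HTRF cAMP (cAMP-d2/anti-cAMP-cryptate), 1 h RT before reading.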

[4] = qHTS assay to identify small molecule agonists of the hypoxia (HIF-1) signaling pathway - cell viability counter screen (AID 1224844; calls by dose curve; further: nearly all actives have a fitted effect of over 50% in size)
Method in brief: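 HRE-bla ME-180 cells in medium with 0.5% dialyzed FBS were preincubated 5 hrs at 37C, exposed to compounds for 17 hrs, then viability was read as CellTiter-Glo luminescence after 30 min at room temperature, in the reporter wells.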

[5] = qHTS assay to identify small molecule agonists of H2AX (AID 1224845; active means well fitted activation curve with a large enough effect in the signal ratio in the repeat runs, not every such curve was filed as active; the % refers to the signal ratio)
Method in brief: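 Wild-type CHO-K1 cells plated overnight, then exposed 3 hr at 37C to compounds at 15 concentrations (0.76% DMSO). Lysed, then HTRF anti-pH2AX(S139)-cryptate/anti-H2AX-d2 detection after 24 hr at room temperature; emissions 665 and 620 nm.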

[6] = qHTS assay to identify small molecule agonists of the hypoxia (HIF-1) signaling pathway (AID 1224846; active means well fitted activation curve with a large enough effect in the signal ratio in the repeat runs, not every such curve was filed as active; the % refers to the signal ratio)
Method in brief: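 HRE-bla ME-180 cells (beta-lactamase reporter under hypoxia response element) were plated at 2,000 cells/well in medium with 0.5% dialyzed FBS, rested 5 hrs, then given compounds in DMSO for 17 hrs at 37C, 5% CO2. Reporter induction was read with CCF4-AM FRET substrate.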

[7] = qHTS assay to identify small molecule agonists of H2AX - cell viability counter screen (AID 1224847; calls by dose curve; further: top concentration of the series differs between compounds; nearly all actives have a fitted effect of over 30% in size)
Method in brief: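 CHO-K1 cells plated overnight at 37C, then exposed 3 h at 37C to compounds at 15 concentrations (0.76% DMSO final). Viability by CellTiter-Glo luminescence after 30 min at room temperature.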

[8] = qHTS RealTime-Glo MT Cell Viability Assay in HepG2 cells - 24 hour (AID 1224867); further: nearly all actives have a fitted effect of over 50% in size
Method in brief: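 HepG2 cells (600/well) were dispensed with RealTime-Glo reagents, incubated 5 h at 37 °C, then treated with compounds in DMSO for up to 40 h. Nonlytic NanoLuc luminescence reflecting viable cells was read at each stated time point.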

[9] = A CellTox Green Cytotoxicity Assay to monitor cytotoxicity in HEK293 cells - 0 hour (AID 1224869); further: nearly all actives have a fitted effect of over 50% in size
Method in brief: (§1)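 HEK293 cells premixed with CellTox Green dye were seeded at 600 cells/well and left 5 h at 37 C/5% CO2 before pin transfer of 23 nL compound in DMSO. Fluorescence from dye bound to dead-cell DNA was read during 40 h treatment.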

[10] = A CellTox Green Cytotoxicity Assay to monitor cytotoxicity in HEK293 cells - 40 hour (AID 1224871); further: nearly all actives have a fitted effect of over 45% in size
Method in brief: as §1

[11] = qHTS RealTime-Glo MT Cell Viability Assay in HEK293 cells - 16 hour (AID 1224872); further: top concentration of the series differs between compounds; nearly all actives have a fitted effect of over 50% in size
Method in brief: (§2)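 HEK293 cells seeded with NanoLuc/prosubstrate reagent, rested 5 h at 37 C, then dosed and kept at 37 C up to 40 h. Nonlytic real-time luminescence from viable cells read at 0, 8, 16, 24, 32 and 40 h.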

[12] = qHTS RealTime-Glo MT Cell Viability Assay in HepG2 cells - 8 hour (AID 1224873); further: nearly all actives have a fitted effect of over 55% in size
Method in brief: (§3)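 HepG2 cells mixed with RealTime-Glo MT reagents (NanoLuc plus cell-permeant prosubstrate) were seeded at 600 cells/well, incubated 5 h at 37 C/5% CO2, then pinned with compounds in DMSO; nonlytic luminescence tracked viability during 40 h treatment.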

[13] = qHTS RealTime-Glo MT Cell Viability Assay in HEK293 cells - 40 hour (AID 1224874); settings: RealTime-Glo luminescence; max response: stronger effect = lower value; further: nearly all actives have a fitted effect of over 50% in size
Method in brief: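 HEK293 cells mixed with RealTime-Glo reagents (NanoLuc plus cell-permeant prosubstrate) at 600 cells/well, preincubated 5 h at 37 C/5% CO2, then given 23 nL compound in DMSO. Nonlytic luminescence from viable cells was read at 0, 8, 16, 24, 32 and 40 h.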

[14] = A CellTox Green Cytotoxicity Assay to monitor cytotoxicity in HEK293 cells - 24 hour (AID 1224875); further: series mostly up to about 77 µM; nearly all actives have a fitted effect of over 45% in size
Method in brief: as §1

[15] = qHTS RealTime-Glo MT Cell Viability Assay in HEK293 cells - 32 hour (AID 1224868)
Method in brief: as §2

[16] = qHTS RealTime-Glo MT Cell Viability Assay in HepG2 cells - 40 hour (AID 1224870); further: nearly all actives have a fitted effect of over 50% in size
Method in brief: as §3
On the % scale 0 is the no-effect control and ±100 the full control effect.

Thyrotropin receptor (Homo sapiens), sequence (P16473 whole entry, looked up): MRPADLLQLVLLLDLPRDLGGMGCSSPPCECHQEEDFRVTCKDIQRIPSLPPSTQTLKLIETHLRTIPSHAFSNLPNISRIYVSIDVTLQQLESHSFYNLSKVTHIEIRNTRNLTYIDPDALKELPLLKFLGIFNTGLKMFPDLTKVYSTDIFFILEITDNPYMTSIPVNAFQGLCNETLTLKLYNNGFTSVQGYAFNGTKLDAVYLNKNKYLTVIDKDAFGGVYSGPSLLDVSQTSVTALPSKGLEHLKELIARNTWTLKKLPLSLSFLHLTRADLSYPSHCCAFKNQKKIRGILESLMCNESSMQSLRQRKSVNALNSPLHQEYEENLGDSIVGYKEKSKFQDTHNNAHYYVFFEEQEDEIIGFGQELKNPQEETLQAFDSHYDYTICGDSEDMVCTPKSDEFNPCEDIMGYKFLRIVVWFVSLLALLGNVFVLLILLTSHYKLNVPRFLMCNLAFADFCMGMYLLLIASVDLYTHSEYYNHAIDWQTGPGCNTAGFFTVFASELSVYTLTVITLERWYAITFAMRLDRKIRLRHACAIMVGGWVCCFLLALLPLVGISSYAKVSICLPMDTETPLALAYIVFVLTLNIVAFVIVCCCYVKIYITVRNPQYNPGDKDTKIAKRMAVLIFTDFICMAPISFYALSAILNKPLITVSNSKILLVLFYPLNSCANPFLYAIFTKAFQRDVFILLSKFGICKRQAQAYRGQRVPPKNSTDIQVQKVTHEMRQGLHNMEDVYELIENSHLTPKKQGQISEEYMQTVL
Nuclear receptor subfamily 1 group I member 3 (Homo sapiens), sequence (Q14994 whole entry, looked up): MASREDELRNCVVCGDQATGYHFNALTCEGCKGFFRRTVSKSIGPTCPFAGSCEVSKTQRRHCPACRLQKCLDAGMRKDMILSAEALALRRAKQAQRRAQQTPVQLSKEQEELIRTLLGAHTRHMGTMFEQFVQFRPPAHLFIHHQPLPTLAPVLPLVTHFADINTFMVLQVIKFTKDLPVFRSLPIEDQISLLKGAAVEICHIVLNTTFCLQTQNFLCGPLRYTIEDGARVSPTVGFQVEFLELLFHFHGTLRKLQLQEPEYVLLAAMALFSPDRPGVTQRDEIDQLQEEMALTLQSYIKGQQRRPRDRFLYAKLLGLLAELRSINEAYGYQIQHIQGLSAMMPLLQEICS

CC(C)[C@H]1CC[C@H](C)C[C@@H]1O
inactive: Potency [1] | outcome [2] | outcome [3] | outcome [4] | outcome [5] | outcome [6] | outcome [7] | outcome [8] | Potency [9] | Potency [10] | Potency [11] | outcome [12] | max response [13] 2.31% | Potency [14]

O=Cc1cc2ccccc2o1
inactive: Potency [1] | outcome [2] | outcome [3] | outcome [4] | outcome [5] | outcome [6] | outcome [8] | Potency [15] | Potency [9] | outcome [16] | Potency [10] | Potency [11] | outcome [12] | max response [13] -1.57% | Potency [14]

CC1(C)Cc2cccc(N)c2O1
inactive: Potency [1] | outcome [2] | outcome [3] | outcome [4] | outcome [5] | outcome [6] | outcome [8] | Potency [15] | Potency [9] | outcome [16] | Potency [10] | Potency [11] | outcome [12] | max response [13] 1.5% | Potency [14]

C=CC(=O)OCC1CCCO1 (centres undefined)
inactive: Potency [1] | outcome [2] | outcome [3] | outcome [4] | outcome [5] | outcome [6] | outcome [8] | Potency [15] | Potency [9] | outcome [16] | Potency [10] | Potency [11] | outcome [12] | max response [13] 0.647% | Potency [14]

C=CCOC(=O)CCCCCC
inactive: Potency [1] | outcome [2] | outcome [3] | outcome [4] | outcome [5] | outcome [6] | outcome [8] | Potency [15] | Potency [9] | outcome [16] | Potency [10] | Potency [11] | outcome [12] | max response [13] 3.28% | Potency [14]

COc1cc(OC)nc(O[C@H](C(=O)O)C(OC)(c2ccccc2)c2ccccc2)n1
inactive: Potency [1] | outcome [2] | outcome [3] | outcome [4] | outcome [5] | outcome [6] | outcome [8] | Potency [15] | Potency [9] | outcome [16] | Potency [10] | Potency [11] | max response [13] 4.04% | Potency [14]

CC(S)C(C)S (centres undefined)
inactive: Potency [1] | outcome [2] | outcome [3] | outcome [4] | outcome [5] | outcome [6] | outcome [7] | outcome [8] | Potency [9] | outcome [16] | Potency [10] | outcome [12] | max response [13] 7.38% | Potency [14]

Cc1ccccc1C(N)=O
inactive: Potency [1] | outcome [2] | outcome [3] | outcome [4] | outcome [5] | outcome [6] | outcome [8] | Potency [9] | outcome [16] | Potency [10] | outcome [12] | max response [13] 3% | Potency [14]

CC12CCC(C1)C(C)(C)C2O (centres undefined)
inactive: Potency [1] | outcome [2] | outcome [3] | outcome [4] | outcome [5] | outcome [6] | outcome [7] | outcome [8] | Potency [11] | outcome [12]

CC(=O)CCc1ccc(OC(C)=O)cc1
inactive: Potency [1] | outcome [2] | outcome [3] | outcome [4] | outcome [5] | outcome [6] | outcome [7] | outcome [8] | Potency [9] | Potency [10] | Potency [11] | outcome [12] | max response [13] 2.75%

[O]=[Mo](=[O])=[O]
inactive: activation [1] -3.75% [at 19 µM] | viability change, negative = cytotoxic [2] -2.25% [at 19 µM] | activation [3] -6.48% [at 19 µM] | activity change, negative = cytotoxicity [4] -18.3% [at 15.8 µM] | activation (H2AX phosphorylation) [5] -3.3% [at 31.6 µM] | activation [6] -0.622% [at 15.8 µM] | activity change, negative = cytotoxicity [7] -2.98% [at 31.6 µM] | activity change, negative = cytotoxicity [8] 2.84% [at 15.8 µM] | cytotoxicity [9] -18.1% [at 15.8 µM] | cytotoxicity increase [10] -43.2% [at 15.8 µM] | viability change, negative = cytotoxic [12] 2.7% [at 15.8 µM] | activity change [14] -37.6% [at 15.8 µM, stronger effect = higher value]

CC(C)=CCC/C(C)=C/COC=O
inactive: Potency [1] | outcome [2] | outcome [3] | outcome [4] | outcome [5] | outcome [6] | outcome [8] | Potency [15] | Potency [9] | outcome [16] | Potency [10] | Potency [11] | outcome [12] | max response [13] 0.565% | Potency [14]

COc1ccc2c(c1)c1c3n2CCN(C)C3=NCC1
inactive: Potency [1] | outcome [2] | outcome [3] | outcome [4] | outcome [5] | outcome [6] | outcome [8] | Potency [15] | Potency [9] | outcome [16] | Potency [10] | Potency [11] | max response [13] 17.6% | Potency [14]

COCCc1ccccn1
inactive: Potency [1] | outcome [2] | outcome [3] | outcome [4] | outcome [5] | outcome [6] | outcome [8] | Potency [15] | Potency [9] | outcome [16] | Potency [10] | Potency [11] | max response [13] -3.81% | Potency [14]

CCNC(=O)NCc1cccc(Cl)c1
inactive: Potency [1] | outcome [2] | outcome [3] | outcome [4] | outcome [5] | outcome [6] | outcome [7] | outcome [8] | Potency [9] | Potency [10] | outcome [12] | max response [13] 0.19% | Potency [14]

CC1=C(O)C(=O)C(C)O1 (centres undefined)
inactive: Potency [1] | outcome [2] | outcome [3] | outcome [4] | outcome [5] | outcome [6] | outcome [8] | Potency [15] | Potency [9] | outcome [16] | Potency [10] | Potency [11] | max response [13] 2.72% | Potency [14]

CC(=O)O[C@@H]1CC2CCC1(C)C2(C)C (some centres undefined)
inactive: Potency [1] | outcome [2] | outcome [3] | outcome [4] | outcome [5] | outcome [6] | outcome [8] | Potency [15] | Potency [9] | Potency [10] | Potency [11] | outcome [12] | max response [13] 5.83% | Potency [14]

Source: PubChem BioAssay (Tox21)
